Source: PubChem BioAssay
This is a sample that favours compounds with a hit; in the whole collection about 1.7% have one here.
TrxR1 inh-1: qHTS Assay for Inhibitors of Mammalian Selenoprotein Thioredoxin Reductase 1 (TrxR1): qHTS. Thioredoxin reductase 1, cytoplasmic (Rattus norvegicus), O89049. recombinant rTrxR1, NADPH fluorescence consumption, selenite substrate. Potency, µM (top dose mostly 114 µM), most hits filed as inhibitors. actives 1% (n = 390,000); note: nearly all actives have a fitted effect of over 65% in size
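Rat TrxR1 (90 nM in the dispensed reagent) was pre-reduced with 400 uM NADPH for 5 min at room temperature, then incubated with compound for 15 min. After 400 uM selenite was added, NADPH fluorescence (Ex 340/Em 450 nm) was followed for 8 min.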
mIDH1 inhibitor: qHTS for Inhibitors of mutant isocitrate dehydrogenase 1 (IDH1): qHTS; Isocitrate dehydrogenase [NADP] cytoplasmic (Homo sapiens), O75874; IDH1-R132H enzyme, NADPH consumption, diaphorase/resazurin fluorescence; Potency, µM (series often up to 76.6 µM), usual class: inhibitors; actives 0.093% (n = 390,000); AID 602179, 2012; note: nearly all actives have a fitted effect of over 65% in size
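IDH1-R132H (0.5 ug/mL dispensed) in pH 7.5 Tris buffer was preincubated 30 min with compound, then given a substrate mix of 0.016 mM NADPH and 2 mM alpha-KG for 80 min at room temperature; remaining NADPH was read by diaphorase/resazurin fluorescence.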
TrxR1 substrate: qHTS Assay for Substrates of Mammalian Selenoprotein Thioredoxin Reductase 1 (TrxR1): qHTS. Potency, µM (top dose mostly 114 µM). actives 0.01% (n = 390,000). AID 588456, 2011. purified TrxR1 substrate turnover, NADPH consumption readout. Thioredoxin reductase 1, cytoplasmic (Rattus norvegicus), O89049; note: nearly all actives have a fitted effect of over 50% in size
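Rat TrxR1, dispensed at 90 nM, was prereduced with 400 uM NADPH (final) for 5 min at ~22 deg C, then incubated with compound 15 min before 400 uM selenite. A first-read NADPH fluorescence drop versus no-compound background flagged substrates.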
12-LOX inh: Primary qHTS assay for inhibitors of human arachidonate 12S-lipoxygenase (ALOX12): Round 2; Polyunsaturated fatty acid lipoxygenase ALOX12 (Homo sapiens), P18054; purified 12hLO, xylenol orange hydroperoxide absorbance; Potency, µM (titrated, usually from 108 µM), actives largely listed as inhibitors; actives 1.1% (n = 580,000)
Target sequence (P18054 whole entry, looked up): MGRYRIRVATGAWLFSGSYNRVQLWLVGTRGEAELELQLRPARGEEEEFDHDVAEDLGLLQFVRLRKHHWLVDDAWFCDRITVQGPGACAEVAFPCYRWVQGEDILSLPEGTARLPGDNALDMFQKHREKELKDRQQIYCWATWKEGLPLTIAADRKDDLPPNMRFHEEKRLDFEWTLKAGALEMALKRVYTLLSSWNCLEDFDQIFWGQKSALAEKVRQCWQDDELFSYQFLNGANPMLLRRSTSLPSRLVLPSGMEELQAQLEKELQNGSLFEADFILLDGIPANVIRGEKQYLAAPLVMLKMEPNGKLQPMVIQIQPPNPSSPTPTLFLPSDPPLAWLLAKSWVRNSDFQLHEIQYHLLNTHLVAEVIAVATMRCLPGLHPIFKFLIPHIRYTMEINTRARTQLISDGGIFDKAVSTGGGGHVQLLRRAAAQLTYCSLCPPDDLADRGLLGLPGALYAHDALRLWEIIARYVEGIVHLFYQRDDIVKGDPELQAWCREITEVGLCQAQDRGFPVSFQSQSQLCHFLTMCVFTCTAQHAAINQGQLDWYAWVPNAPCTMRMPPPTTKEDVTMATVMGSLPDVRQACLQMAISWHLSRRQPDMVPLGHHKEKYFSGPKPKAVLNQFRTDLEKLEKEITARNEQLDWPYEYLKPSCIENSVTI
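Purified human 12hLO (150 nM final) in 25 mM Hepes, 0.01% Triton X-100, pH 7.0 was preincubated 15 min at room temperature with compound. Then 40 uM arachidonic acid was added, 30 min. Hydroperoxide was read by Fe-XO absorbance ratio 573/405 nm.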
Anesthetic bind: qHTS Assay for Identification of Novel General Anesthetics | AID 485281, 2010 | Ferritin light chain (Equus caballus), P02791 | Potency, µM (series often up to 77.5 µM), usual class: inhibitors | actives 0.074% (n = 350,000) | apoferritin/1-aminoanthracene competitive binding, fluorescence; note: nearly all actives have a fitted effect of over 20% in size
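10 uM apoferritin + 50% sat. 1-AMA, PBS; cpd 10 min RT; Ex380/Em535 endpoint; normalized to free probe vs complex; 4-param Hill fit; propofol titration as pos. ctrl.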
GRP78 ERSR act: qHTS for Inducers of the Endoplasmic Reticulum Stress Response (ERSR) in Human Glioma: qHTS; U87-MG GRP78 promoter luciferase reporter, 16 h; Potency, µM, hits mostly activators; actives 0.02% (n = 420,000); AID 602332, 2012; note: series mostly up to about 76 µM; nearly all actives have a fitted effect of over 35% in size
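Stably transfected U87-MG glioma cells carrying a GRP78-based luciferase sensor; 16 h compound incubation. Luminescence end-point read 10 min after Bright-Glo addition at room temperature.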
TRb SRC2 Alpha: Protein Interaction Secondary Assay for Inhibitors of the Interaction of Thyroid Hormone Receptor and Steroid Receptor Coregulator 2, Alpha Screen; shares compounds with TrxR1 inh-1; AlphaScreen TRb LBD-SRC2 peptide binding, luminescence; Potency, µM; actives 50% (n = 30); calls by dose curve
HepG2 tox: Cell Viability Secondary Assay for Inhibitors of the Interaction of Thyroid Hormone Receptor and Steroid Receptor Coregulator 2 | shares compounds with TrxR1 inh-1 | HepG2 viability, ATP luminescence (CellTiter-Glo), 72 h | Potency, µM | actives 50% (n = 40) | AID 2447, 2010; calls by dose curve
AR-SRC2 inh: Androgen Receptor Selectivity Assay for Inhibitors of the Interaction of Thyroid Hormone Receptor and Steroid Receptor Coregulator 2; AID 2448, 2010; 25 tested, under 10 active; shares compounds with TrxR1 inh-1; AR-LBD Tx-SRC2-3 fluorescence polarization, 3 h; calls only; call rule not given here
PPARg-DRIP2 inh: PPAR gamma Selectivity Assay For Inhibitors of the Interaction of Thyroid Hormone Receptor and Steroid Receptor Coregulator 2. AID 2449, 2010. Potency, µM. PPARg LBD / Texas Red DRIP-2 peptide, fluorescence polarization, 3 h. shares compounds with TrxR1 inh-1. 25 tested, under 10 active; calls by dose curve
VDR SRC2 FP: Vitamin D Receptor Selectivity Assay for Inhibitors of the Interaction of Thyroid Hormone Receptor and Steroid Receptor Coregulator 2; shares compounds with TrxR1 inh-1; VDR LBD/SRC2-3 peptide, fluorescence polarization, 3 h; Potency, µM; 25 tested, under 10 active; AID 2455, 2010; calls by dose curve
GR inh: qHTS Assay for Inhibitors of Mammalian Selenoprotein Thioredoxin Reductase 1 (TrxR1): Counterassay in Glutathione Reductase (GR); shares compounds with TrxR1 inh-1; purified GR, DTNB reduction absorbance 405 nm kinetic; activity change, negative = inhibition, % at 57.1 µM; 55 tested, under 10 active
TrxR1 inh-2: qHTS Assay for Inhibitors of Mammalian Selenoprotein Thioredoxin Reductase 1 (TrxR1): Hit Validation in Primary Screen; Potency, µM, hits mostly inhibitors; recombinant TrxR1, NADPH fluorescence consumption, selenite substrate; AID 652023, 2013; actives 50% (n = 55); shares compounds with TrxR1 inh-1
TrxR1 insulin MOA: qHTS Assay for Inhibitors of Mammalian Selenoprotein Thioredoxin Reductase 1 (TrxR1): Insulin MOA Assay; actives 20% (n = 55); shares compounds with TrxR1 inh-1; TrxR1 Trx-coupled insulin reduction, NADPH absorbance 340 nm; Potency, µM; AID 652037, 2013;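 active = compounds with a measured potency under 100 micromolar; inconclusive = filed, but no rule given; inactive = potency at or above that, or unmeasurable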
TrxR1 inh-3: qHTS Assay for Inhibitors of Mammalian Selenoprotein Thioredoxin Reductase 1 (TrxR1): DTNB Assay; shares compounds with TrxR1 inh-1; purified TrxR1, DTNB reduction, A412; Potency, µM; actives 90% (n = 55); AID 652256, 2013;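 active = a half-inhibiting concentration could be measured and was below 100 µM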
Numbers stand for hits. Unless noted, calls come from the whole dose curve; as a rule, active = well fitted curve in the direction sought with a large enough effect; inconclusive = small, poorly fitted or top-dose-only effect, or another doubt; inactive = no such curve, though single readings can be large; an effect the other way counts as inactive or inconclusive.

Results for O=C(Nc1ccccc1)c1ccc2nc(-c3ccco3)c(-c3ccco3)nc2c1 ?
TrxR1 inh-1: 4µM; mIDH1 inhibitor: inactive; TrxR1 substrate: inactive; 12-LOX inh: inconclusive; Anesthetic bind: inactive; GRP78 ERSR act: inactive; GR inh: inactive; TrxR1 inh-2: 3.8; TrxR1 insulin MOA: inactive; TrxR1 inh-3: 1.6µM

How did O=C(NC1CCCCC1)N1C[C@@H]2C[C@H](C1)c1c(NS(=O)(=O)c3cccc(F)c3)ccc(=O)n1C2 do in these assays?
12-LOX inh: inactive

How did NC(=O)c1ccc(NC(=O)COC(=O)CC2CC3CCC2C3)cc1 (centres undefined) do in these assays?
TrxR1 inh-1: inactive; mIDH1 inhibitor: inactive; TrxR1 substrate: inactive; 12-LOX inh: inactive; GRP78 ERSR act: inactive

Results for O=C(COC(=O)c1ccc(F)c([N+](=O)[O-])c1)NC1C2CC3CC(C2)CC1C3 (centres undefined) ?
TRb SRC2 Alpha: 8.7µM; HepG2 tox: inconclusive; AR-SRC2 inh: inactive; PPARg-DRIP2 inh: inactive; VDR SRC2 FP: inactive

Results for O=C1NC(C(=O)NCc2ccc(F)cc2)Cn2cccc21 (centres undefined) ?
12-LOX inh: inactive
